In all, about 2,200 compounds went through this assay and about 1,200 (55%) were called active. The set was probably picked from earlier hits. Some of the results follow. Values without a mark were called inactive. Cut-off not given; nearly all actives show IC50 up to about 92 µM.

The experiment can be described thus: counter assay for TAg ATPase ADP read-out – biochemical, ADP-Hunter, fluorescence, counter-screen (AID 2501).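 Further: purified T antigen ATPase.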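 On inhibition: 0% = enzyme with vehicle and 100% = reference inhibitor wells; higher means more inhibition.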 The settings on record: series mostly up to 100 µM; inhibition: at the top concentration.
With `O=C(CCCCl)NC1=NN(c2ccccc2)C(=O)C1`, the IC50 is 12.6 µM (active).
As for `COc1ccc(CC(=O)n2[nH]c(=O)ccc2=O)cc1OC`, the “inhibition” value was -3.65%.
As to `CC1(C)CC(=O)C=C(NCCc2ccccc2)C1`, the “inhibition” value is -19.5%.
Regarding `O=C1OCC(CO)(CO)N=C1NNc1ccccc1Cl`, the IC50 is 9.24 µM (active).
For `O=C(Nc1ccc(O)cc1)/C(=C\c1cccs1)NC(=O)c1ccccc1`, the IC50 is 8.43 µM (active).
Still for that read-out and setting: then `COc1cc(/C=N/NC(=O)c2ccc3c(c2)OCCO3)cc(Cl)c1O`, with 6.64 µM (active); and `O=c1oc2ccccc2c2oc3cc(O)c(O)cc3c12`, with 8.13 µM (active).
Turning to `CN(C)c1ccc(NC(=S)NCC2CCCO2)cc1` (configuration not stated), the half-maximal inhibitory concentration (IC50) was 7.16 µM (active).
`COc1cc(/C=N/NC(=O)CSc2ccccn2)ccc1O`: the IC50 is 4.11 µM (active).
As to `Cn1c(=O)oc2cc(S(=O)(=O)Nc3ccc(O)cc3)ccc21`, the IC50 is 3.81 µM (active).
On the same count and under the same terms, then `COc1ccc(NC2CCCN(C(=O)c3ccc(OC)cc3OC)C2)cc1` (configuration not stated), with 3.38 µM (active).
On to `Oc1ccc(Nc2nc(NCC3CCCO3)c3ccccc3n2)cc1` (configuration not stated), for which the IC50 is 5.81 µM (active).
For `CCCCC/C=C\C/C=C\C/C=C\C/C=C\CCCC(=O)O`, the “inhibition” value is 24.2%.
On the same count and under the same terms, then `Cc1cc(OCC(=O)N2CCN(c3ccc(F)cc3)CC2)c2c(C)cc(=O)oc2c1`, with -42.5%; and `COc1cnc(-c2ccccn2)nc1Oc1ccc(Cl)c2ccccc12`, with -37.7%.
Take `COc1cc(/C=C2\NC(=S)N(C)C2=O)ccc1O`: the IC50 is 3.23 µM (active).
Same read-out and setting: to `N#C/C(=C\c1ccc(O)c(O)c1)C(=O)Nc1ccccc1` belongs 12.6 µM (active); to `Cc1cs/c(=N\N=C\c2ccc(O)cc2)n1Cc1ccco1`, 5.01 µM (active).
In the case of `Cc1cc2c(n1-c1ccc(C(=O)O)cc1)CCCCC2`, the “inhibition” value is 13.9%.
In the case of `COc1ccccc1CN(C(=O)CNC(=O)c1ccco1)C(C(=O)NCC1CCCO1)c1ccc(OC)c(OC)c1` (configuration not stated), the “inhibition” value is -33.5%.
For `Nc1ccc2nc(CCCCCCCCc3nc4ccc(N)cc4[nH]3)[nH]c2c1`, the IC50 is 6.38 µM (active).
Regarding `N#C/C(=C\c1coc2ccc(O)cc2c1=O)C(=O)Nc1nc2ccccc2s1`, the IC50 was 80.4 µM (active).
Consider `O=C(COC(=O)COc1cccc(C(F)(F)F)c1)NC1CCCC1`, for which the “inhibition” value is 2.64%.
On the same count and under the same terms, to `O=C(COc1ccc2ccccc2c1)Nc1ccc(Cc2ccncc2)cc1` belongs -35.1%; to `O=[N+]([O-])c1ccc(SCCc2ccncc2)cc1`, -30.2%.
On to `Cc1ccccc1NC(=O)c1cc(N)ccc1N1CCCCC1`, for which the IC50 is 5.41 µM (active).
Same read-out and setting: to `O=[N+]([O-])c1c(Nc2ccc(O)cc2)cc(Cl)c2nonc12` belongs 26.9 µM (active); to `C[C@@H](NC(=O)/C(C#N)=C/c1ccc(O)c(O)c1)c1ccccc1`, 4.73 µM (active).
Turning to `COC(=O)c1ccccc1-n1c(C)nc(=O)c(-c2ccccc2)c1C`, the “inhibition” value is 10.8%.
For the compound `FC(F)(F)C1CCCN(c2nsc3ccccc23)C1` (configuration not stated), the “inhibition” value was 23.6%.
On to `CCN(CC)c1ccc(NC(=O)c2cccc(C)c2OC)c(C)c1`, for which the IC50 was 14.9 µM (active).
Take `Cc1ccc([C@@H]2[C@@H]3C(=O)N(c4ccccc4)C(=O)[C@@H]3[C@]3(C)C(=O)N(Cc4ccccn4)CC(=O)N23)o1`: the “inhibition” value was -36.8%.
In the case of `CCOc1cc(/C=C2\C(=N)N3N=C(S(=O)(=O)CC)SC3=NC2=O)ccc1OC(=O)c1ccco1`, the “inhibition” value was 8.45% [at 6.25 µM].
As to `CCOc1ccc(NC(=O)Cn2sc3nc(C)cc(C)c3c2=O)cc1`, the “inhibition” value was 9.54%.
On to `Nc1cc(C(=O)O)ccc1Nc1ccccc1`, for which the IC50 was 5.63 µM (active).
In the case of `Cc1ncc(CO)c(/C=N/NC(=O)c2cc(O)c(O)c(O)c2)c1O`, the “inhibition” value is -352%.
As for `O=C(/C=C/c1ccco1)Nc1cccc(C(=O)Nc2ccccc2C(=O)O)c1`, the “inhibition” value is -24.9%.
On to `CCc1cc(N2CCOCC2)cc2c1[nH]c1ccccc12`, for which the IC50 is 6.15 µM (active).
Same read-out and setting: to `O=C1CC(c2ccc(O)c(O)c2)Oc2c1ccc(O)c2O` (configuration not stated) belongs 13.6 µM (active).
Regarding `C/C(=N/NC(=O)c1cc(O)c(O)c(O)c1)c1ccc([N+](=O)[O-])cc1`, the “inhibition” value was 25.1%.
Regarding `C=C1C(=O)O[C@@H]2[C@H]3O[C@]3(C)CC/C=C(\C)CC[C@@H]12`, the “inhibition” value was -11.7%.
The same measure, in the same setting: then `CNC(=S)NNC(=O)c1cc(C(C)(C)C)nn1Cc1ccc(F)cc1`, with 26.2% [at 50 µM]; and `CC1CCN(CC(C)OC(=O)c2ccc3c(c2)OCCO3)CC1` (configuration not stated), with -4.34%.
Take `CCCCCCC1CCC(C(=O)N2CCOCC2)CC1` (configuration not stated): the “inhibition” value was 14.4% [at 50 µM].
For `O=c1c2ccccc2sn1-c1cc(S(=O)(=O)N2CCOCC2)ccc1N1CCCC1`, the IC50 was 12.5 µM (active).
Turning to `COc1cc(CNc2ccc3c(c2)CCC3)cc(OC)c1O`, the IC50 was 11.4 µM (active).
On the same count and under the same terms, to `CCOc1cc(/C=C2\SC(=O)N=C2N)ccc1O` belongs 4.18 µM (active).
Consider `Cc1cc(C)n(CCc2nc(-c3ccco3)cs2)n1`, for which the “inhibition” value was -6.36%.
On the same count and under the same terms, to `N#Cc1c(SCC(=O)Nc2nncs2)sc2c(O)cc(=O)[nH]c12` belongs 17.1%; to `CCOC(=O)CN1C(=O)CC(c2ccc([N+](=O)[O-])cc2)C1=O` (configuration not stated), -22.7%.
As for `Nc1ccc2nc(CCCO)[nH]c2c1`, the IC50 is 2.74 µM (active).
`CN(C)c1ccc(Nc2cc(Cl)ncn2)cc1`: the IC50 was 9.79 µM (active).
For the compound `O=C(C[n+]1ccccc1)N/N=C/c1ccc(O)cc1`, the half-inhibitory concentration (IC50) is 3.04 µM (active).
Regarding `CCc1c(C)nc2ncnn2c1N1CCCC(C(=O)Nc2cc(F)ccc2C)C1` (configuration not stated), the “inhibition” value was 8.93%.
On the same count and under the same terms, then `CCCC(=O)O[C@]1(C(=O)CO)CC[C@H]2[C@@H]3CCC4=CC(=O)CC[C@]4(C)[C@H]3[C@@H](O)C[C@@]21C`, with 23.6%.
For `COc1cc(/C=N/NC(=O)CCn2nnc3ccccc32)ccc1O`, the IC50 was 3.56 µM (active).
For the compound `N#CCCn1nc(-c2ccc(Br)cc2)cc1Nc1ccccc1NC(=O)C(F)(F)F`, the “inhibition” value is 0.34%.
Still for that read-out and setting: then `COCCCOc1ccnc(CS(=O)c2nc3ccccc3[nH]2)c1C` (configuration not stated), with 28.1%.
Turning to `CSC1=NS(=O)(=O)c2c(C)nn(C)c2S1`, the “inhibition” value is 19.3%.
Consider `CC(C)(C)c1ccc(C(=O)n2cnc3ccccc32)cc1`, for which the “inhibition” value was -13.8%.
`O=c1oc2cc(O)ccc2s1`: the IC50 is 11.8 µM (active).
Still for that read-out and setting: then `Oc1ccc(/C=N/n2c(COc3ccccc3)n[nH]c2=S)cc1O`, with 9.32 µM (active).
In the case of `S=c1[nH]nc(COc2ccccc2)n1/N=C/C=C/c1ccco1`, the “inhibition” value is 21.1%.
For the compound `Cc1cc(S(=O)(=O)Nc2c(C)nc3nc[nH]n3c2=O)ccc1F`, the “inhibition” value is -32.6%.
Same read-out and setting: then `O=C(NC1CCCCCC1)c1cccnc1Sc1ccc(Cl)cc1`, with 8.53%.
The same measure, in the same setting: to `Cc1coc2c1C(=O)C(=O)c1c-2ccc2c(C)cccc12` belongs -32.7%.
As for `COc1cc(OC)c2c(c1O)OC(c1ccccc1)CC2=O` (configuration not stated), the “inhibition” value was 16.1%.
On the same count and under the same terms, then `CC12CCC(C/C1=N/O)C2(C)C` (configuration not stated), with -1.49%; and `CC1(OC(=O)CCc2ccccc2)C(=O)C=C2C=C(c3ccc(C#N)cc3)N(Cc3ccco3)C=C2C1=O` (configuration not stated), with 21%.
Turning to `Cc1ccc(CNC(=O)/C=C/c2ccc(S(=O)(=O)NCc3ccco3)cc2)cc1`, the “inhibition” value is -32.3%.
Take `COc1ccc(-c2ccc(OC(=O)NC3CCS(=O)(=O)C3)cc2)cc1` (configuration not stated): the IC50 was 5.8 µM (active).
Still for that read-out and setting: then `CN1CSC2=C(C#N)C(c3cccc(OCc4ccccc4)c3)CC(=O)N2C1` (configuration not stated), with 21.8 µM (active).
As to `Cc1ccc(S(=O)(=O)N2[C@@H](c3ccc(Cl)cc3)C(C(=O)O)=CC[C@H]2c2ccc(Cl)cc2)cc1`, the “inhibition” value is -14.6%.
The same measure, in the same setting: then `COc1ccc(CNS(=O)(=O)c2ccc(F)c(C(=O)Nc3ccc(OC)cc3)c2)cc1`, with 4.99%.
Take `Cc1ccc(S(=O)(=O)Nc2nc(C)cc(N/N=C/c3ccc(O)cc3)n2)cc1`: the IC50 was 8.77 µM (active).
As for `Nc1nc2ccc(O)cc2s1`, the IC50 is 2.36 µM (active).
Still for that read-out and setting: then `Oc1ccc(-c2csc(Nc3cccc4ccccc34)n2)cc1O`, with 23.6 µM (active).
Turning to `CC(=O)Oc1ccc(C(=O)Nc2ccccc2C(=O)N2CCCCC2)cc1`, the “inhibition” value was 21.5%.
For `Cc1cccc(C2c3[nH]c4ccccc4c3CCN2C(=O)c2nn(C)c(=O)c3ccccc23)n1` (configuration not stated), the “inhibition” value is 16.7%.
Still for that read-out and setting: to `O=C(CNC(=O)c1ccccc1)OCc1ccc([N+](=O)[O-])cc1` belongs 1.14%; to `C#CCOCCOCCOCCNc1nc(N2CCN(C(=O)CCCCCCCCCCNC(=O)[C@H](CCCCN)n3cc(C[C@@H](C)CC)nn3)CC2)nc(N2CCN(C(=O)CCCCCCCCCCNC(=O)[C@H](CCCCN)n3cc(C[C@@H](C)CC)nn3)CC2)n1`, 0.98%.
The same measure, in the same setting: then `CC1=C(C#N)c2nc(N)c(C#N)c(C)c2/C1=C\c1ccc(-c2ccccc2C(=O)O)o1`, with 24.6%.
As to `Oc1cccc(/C=N/NC(=S)NCCN2CCOCC2)c1O`, the IC50 was 7.38 µM (active).
As to `CN(C)c1ccc(NC(=O)CN2CCN(CC(=O)Nc3ccc(F)cc3)CC2)cc1`, the IC50 was 9.6 µM (active).
Consider `Oc1ccc(/C=N/N2CCN(c3ccccn3)CC2)cc1`, for which the IC50 was 10.4 µM (active).
Turning to `CCN1CCC[C@H]1CNC(=O)c1c(O)c(Cl)cc(Cl)c1OC`, the “inhibition” value was 12.9%.
On to `COc1cc(/C=C/C(=O)OCC(=O)N2CC(=O)Nc3ccccc32)ccc1O`, for which the IC50 is 6.1 µM (active).
Take `S=c1[nH]nc(-c2n[nH]c3c2CCC3)n1/N=C/C=C/c1ccco1`: the IC50 was 28.2 µM (active).
Consider `O=C(O)CCC1c2cc3c4cc2OC2Oc5cc6c(cc51)C(CCC(=O)O)c1cc5c7cc1OC(O6)c1cc6cc(c1)Oc1cc(cc(C(=O)O)c1)Oc1cc8cc(c1)C(Oc1cc(c(cc1C5CCC(=O)O)C3CCC(=O)O)OC(O4)c1cc(cc(c1)Oc1cc(cc(C(=O)O)c1)O8)Oc1cc(cc(C(=O)O)c1)Oc1cc(cc2c1)Oc1cc(cc(C(=O)O)c1)O6)O7` (configuration not stated), for which the “inhibition” value is -0.04%.
In the case of `Nc1c(C=C2C=CC(=O)C=C2)c(=O)nc2sc(CC(=O)N3CCCCC3)nn12`, the IC50 was 12.5 µM (active).
The same measure, in the same setting: to `Cc1ccc2oc(=O)c(/C=C(\O)C(C)(C)C)nc2c1` belongs 6.56 µM (active).
For the compound `O=C(Nc1ccc(O)cc1)c1ccc(NC(=O)C2CCCO2)cc1` (configuration not stated), the IC50 is 7.4 µM (active).

The values are drawn from PubChem BioAssay AID2501 (Southern Research Specialized Biocontainment Screening …, 2010).
